Screening data as filed in PubChem.
KB-3-1 tox: kills parental KB-3-1 adenocarcinoma cells | KB-3-1 viability, CellTiter-Glo ATP luminescence, 72 h | Potency, µM (titrated, usually from 46.1 µM), actives largely listed as cytotoxic | actives 1.4% (n = 400,000) | AID 1347075; further: nearly all actives have a fitted effect of over 60% in size
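Cells are dispensed, compounds pinned in, plates held at 37 °C for 72 h, then CellTiter-Glo is added and luminescence read after 10 minutes. Cell line: parental KB-3-1 in phenol-red-free DMEM, 10% FBS.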
KB-V1 MDR tox: KB-V1 MDR subline cytotoxicity; KB-V1 MDR cells viability, CellTiter-Glo, 72 h; Potency, µM (highest dose often 46.1 µM), hits mostly cytotoxic; actives 3.4% (n = 400,000); AID 1347076; further: nearly all actives have a fitted effect of over 60% in size
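Potencies derive from concentration-effect curves fitted to normalized luminescence (CellTiter-Glo) of KB-V1 cells treated for 72 h at 37 degrees C in phenol-red-free DMEM containing 10% FBS.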
DT40 TDP1 CPT: growth inhibition of DT40 Tdp1-/-;hTDP1 cells with camptothecin (screen for TDP1 inhibitors) | Potency, µM (top dose mostly 46.2 µM), without a hit: at the top dose activity change, negative = growth inhibition, usual class: inhibitors | actives 12% (n = 420,000) | chicken DT40 Tdp1-/-;hTDP1 cells + 20 nM CPT, ATP luminescence, 48 h; further: nearly all actives have a fitted effect of over 55% in size
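Chicken DT40 Tdp1-/- cells complemented with human TDP1, 400 cells/well, exposed to compounds plus 20 nM camptothecin for at least 48 h at 37 C; viability read as ATP content by CellTiter-Glo luminescence.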
HT1080NT lethal: kills 2HG-producing HT-1080-NT fibrosarcoma cells; AID 686970; Potency, µM (doses to about 46.1 µM), for inactives: top-dose activity, negative = less viability, hits mostly cytotoxic; HT-1080-NT fibrosarcoma viability, CellTiter-Glo ATP luminescence, 48 h; actives 1.6% (n = 360,000);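 further: NT is the 2HG producing partner of a matched IDH1 knockdown line; 0% = DMSO-treated cells and -100% = media-only wells without cells; nearly all actives have a fitted effect of over 55% in size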
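Viability by CellTiter-Glo luminescence after 48 h compound exposure at 37C of HT-1080-NT cells (750/well, RPMI, 5% FBS). % activity scaled between DMSO wells and medium-only wells, then curve-fitted and categorized by curve class.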
HT1080 IDH1KD tx: HT-1080 IDH1 knockdown cell toxicity (counter line). Potency, µM (series often up to 46.1 µM), for inactives: at the top dose activity, negative = toxicity, actives largely listed as cytotoxic. actives 2% (n = 360,000). HT-1080 IDH1 knockdown viability, ATP luminescence, 48 h. AID 686971;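 further: 0% = DMSO wells and -100% = cell-free medium wells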
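In this qHTS, HT-1080 cells depleted of IDH1 are exposed for 48 h at 37 °C to compound titrations. Toxicity is scored from CellTiter-Glo luminescence, with DMSO as full viability and medium alone as none.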
TDP1 cell noCPT: qHTS for Inhibitors of human tyrosyl-DNA phosphodiesterase 1 (TDP1): qHTS in cells in absence of CPT. DT40 Tdp1-/- hTDP1 cells, no CPT, ATP luminescence, 48 h. Potency, µM (titrated, usually from 46.2 µM), inactives show at the top dose activity change, negative = growth inhibition, usual class: inhibitors. actives 15% (n = 420,000). AID 686978, 2013; further: nearly all actives have a fitted effect of over 55% in size
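Luminescent ATP content (CellTiter-Glo) served as the growth readout. Knockout chicken DT40 cells expressing human TDP1 were exposed to compounds without camptothecin for a minimum 48 hr at 37 °C.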
* hit, by the source's call. Rows were chosen to be rich in hits. Some 19% of all compounds tested hit in one or more screens of this group. The call rests on the fitted dose curve; in most records, active means well fitted curve in the direction sought with a large enough effect; inconclusive means small, poorly fitted or top-dose-only effect, or another doubt; inactive means no such curve, though single readings can be large; an effect the other way counts as inactive or inconclusive. Unless noted, on the % scale 0 is the no-effect control and ±100 the full control effect; potency means the concentration at half of the fitted maximal effect.

What do the screens show for `CCN1CCN(Cc2ccc(OC(F)(F)F)cc2)CC1`?
KB-3-1 tox: inactive; KB-V1 MDR tox: inactive; DT40 TDP1 CPT: -17%; HT1080NT lethal: 6%; HT1080 IDH1KD tx: 1%; TDP1 cell noCPT: -8%

Results for Cc1ccccc1NS(=O)(=O)c1ccc(OCC(=O)N2CCN(C)CC2)cc1 ?
KB-3-1 tox: inactive; KB-V1 MDR tox: inactive; DT40 TDP1 CPT: 5%; HT1080NT lethal: 12%; HT1080 IDH1KD tx: 22%; TDP1 cell noCPT: 1%

How did CCCN(CCC)CCc1c[nH]c2ccccc12 do in these assays?
DT40 TDP1 CPT: 19µM*; TDP1 cell noCPT: inconclusive

How did OC1CCC(Nc2ccn3nc(-c4cccc(OCc5ccccc5)c4)cc3n2)CC1 (stereo not given) do in these assays?
KB-3-1 tox: inactive; KB-V1 MDR tox: inactive; DT40 TDP1 CPT: inconclusive; HT1080NT lethal: inconclusive; HT1080 IDH1KD tx: inconclusive; TDP1 cell noCPT: inconclusive

What do the screens show for `O=c1[nH]c(=O)n(CCc2ccccc2)c(O)c1C=NCCN1CCNCC1`?
KB-3-1 tox: inactive; KB-V1 MDR tox: inactive; DT40 TDP1 CPT: -10%; HT1080NT lethal: 0%; HT1080 IDH1KD tx: 1%; TDP1 cell noCPT: -11%

Results for CC(=O)OC1(C)CC(C)C(=O)C(C(O)CC2CC(=O)NC(=O)C2)C1 (stereo not given) ?
KB-3-1 tox: inconclusive; KB-V1 MDR tox: inconclusive; DT40 TDP1 CPT: 0.18µM*; HT1080NT lethal: 1.6µM*; HT1080 IDH1KD tx: 0.13µM*; TDP1 cell noCPT: 0.21µM*

How did O=c1c2ccccc2nc2n1CCS2(=O)=O do in these assays?
KB-3-1 tox: inactive; KB-V1 MDR tox: inactive; DT40 TDP1 CPT: 2.9µM*; HT1080NT lethal: 1%; HT1080 IDH1KD tx: -1%; TDP1 cell noCPT: -109%

How did NS(=O)(=O)c1nc[nH]c1[N+](=O)[O-] do in these assays?
KB-3-1 tox: inactive; KB-V1 MDR tox: inactive; DT40 TDP1 CPT: 1%; HT1080NT lethal: -1%; HT1080 IDH1KD tx: -2%; TDP1 cell noCPT: 1%

Results for Cc1cccc(-n2c(/C=C/c3ccccn3)nc3ccccc3c2=O)c1 ?
KB-3-1 tox: inconclusive; KB-V1 MDR tox: inconclusive; DT40 TDP1 CPT: 23µM*; HT1080NT lethal: 2%; HT1080 IDH1KD tx: 3%; TDP1 cell noCPT: inconclusive

Results for O=C(NC(=O)c1c(F)cccc1F)Nc1ccc(Cl)c(Oc2ncc(C(F)(F)F)cc2Cl)c1 ?
DT40 TDP1 CPT: 10%; TDP1 cell noCPT: -20%

What do the screens show for `CCCCCn1c(N)c(C(=O)NCCN2CCOCC2)c2nc3ccccc3nc21`?
KB-3-1 tox: inconclusive; KB-V1 MDR tox: inconclusive; DT40 TDP1 CPT: inconclusive; HT1080NT lethal: 16µM*; HT1080 IDH1KD tx: 18µM*; TDP1 cell noCPT: 13µM*

How did COc1ccc(S(=O)(=O)N(C)C[C@H]2OCCCC[C@@H](C)Oc3ccc(N(C)C)cc3C(=O)N([C@H](C)CO)C[C@@H]2C)cc1 do in these assays?
KB-3-1 tox: inactive; KB-V1 MDR tox: inactive; DT40 TDP1 CPT: inconclusive; HT1080NT lethal: -1%; HT1080 IDH1KD tx: 3%; TDP1 cell noCPT: 23µM*

How did Fc1ccc(CNCCc2c[nH]c3ccccc23)cc1 do in these assays?
KB-3-1 tox: inactive; KB-V1 MDR tox: inactive; DT40 TDP1 CPT: inconclusive; HT1080NT lethal: inconclusive; HT1080 IDH1KD tx: inconclusive; TDP1 cell noCPT: 4.6µM*

What do the screens show for `COC(=O)C1=C(c2ccc(OCc3ccccc3)cc2)C[C@@H]2CC[C@H]1N2C`?
KB-3-1 tox: inactive; KB-V1 MDR tox: inconclusive; DT40 TDP1 CPT: 16µM*; HT1080NT lethal: -11%; HT1080 IDH1KD tx: -10%; TDP1 cell noCPT: 23µM*
